# HCMV inh – inhibitors of human cytomegalovirus; HFF cells, HCMV-luciferase reporter, 72 h; hits give low values; actives 4.5% (n = 410,000); activity change, negative = inhibition, % at 57.5 µM; in the data active means activity change below about -60%; inconclusive means no clear call, values can overlap the other calls; inactive means above about -39%
#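 HFF cells seeded 16 h at 37C, treated with compounds, infected with luciferase-reporter HCMV at MOI 1 PFU/cell; luciferase read at 72 h post infection, normalized to buffer-only and Salinomycin controls.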
# Pf growth 96h – P. falciparum growth inhibition at 96 hour, primary screen for plastid delayed-death inhibitors. P. falciparum luciferase reporter growth, 96 h. Potency, µM (top dose mostly 28.7 µM), without a hit: top-dose activity change, negative = inhibition, hits mostly inhibitors. actives 6.9% (n = 320,000); further: potency means the concentration at half of the fitted maximal effect
#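 P. falciparum expressing integrated firefly luciferase, in erythrocytes at 2% hematocrit, 0.05% parasitemia, incubated with compounds 96 h at 37 C, 5% CO2. Growth inhibition read as loss of luminescence; two-generation exposure targets delayed-death apicoplast inhibitors.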
# Pf growth 48h – P. falciparum growth inhibition at 48 hours (one generation) | Potency, µM (highest dose often 28.7 µM), for the others: top-dose activity change, negative = inhibition, hits mostly inhibitors | P. falciparum luciferase growth in erythrocytes, 48 h | actives 5.9% (n = 310,000); further: potency means the concentration at half of the fitted maximal effect
#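 Parasite viability was followed by luminescence of a genomically integrated firefly luciferase. Cultures held 0.1% parasitemia at 2% hematocrit (final), incubated under 5% CO2 at 37 C.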
# Sm TGR block – S. mansoni TGR enzyme inhibition. Q962Y6. purified TGR, DTNB reduction, TNB absorbance 405 nm. Potency, µM (top dose mostly 114 µM), for inactives: top-dose activity change, negative = inhibition, hits mostly inhibitors. actives 3% (n = 360,000). AID 485364; further: potency means the concentration at half of the fitted maximal effect; nearly all actives have a fitted effect of over 60% in size
#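 Kinetic colorimetric format: TGR-catalysed, NADPH-driven DTNB reduction monitored via TNB absorbance. Enzyme dispensed at 20 nM; compound exposure 15 min at room temperature before reaction start.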
# Giardia FBPA inh – inhibitors of Giardia lamblia fructose-1,6-bisphosphate aldolase; actives 0.71% (n = 290,000); A8B2U2; AID 2451; Potency, µM (highest dose often 59.6 µM), inactives show top-dose activity, negative = inhibition, most hits filed as inhibitors; purified Giardia FBPA; further: potency means the concentration at half of the fitted maximal effect; nearly all actives have a fitted effect of over 55% in size
# Target sequence (A8B2U2 whole entry, looked up): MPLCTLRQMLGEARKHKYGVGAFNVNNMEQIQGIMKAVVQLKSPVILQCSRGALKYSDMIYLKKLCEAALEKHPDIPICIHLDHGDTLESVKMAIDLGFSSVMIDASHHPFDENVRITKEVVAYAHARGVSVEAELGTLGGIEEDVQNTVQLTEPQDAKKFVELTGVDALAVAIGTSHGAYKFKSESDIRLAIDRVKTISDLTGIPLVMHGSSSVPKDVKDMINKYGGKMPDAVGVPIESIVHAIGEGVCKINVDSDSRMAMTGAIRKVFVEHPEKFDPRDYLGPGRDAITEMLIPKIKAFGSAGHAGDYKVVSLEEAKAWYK
#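 40 nM FBPA preincubated 10 min at RT with compound (up to 57.5 uM final), then substrate plus GAPDH/TPI/NAD/arsenate coupling and diaphorase/resazurin added. Fluorescence read after 20 min at RT, 525/598 nm.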
# Active calls of the source: *; ? = inconclusive; · = not tested or not shown; ! = a repeat was not active; [ ] = dose if it differs, or a comment. Rows were chosen to be rich in hits. Some 14% of all compounds tested hit in one or more screens of this group. Unless noted, the call rests on the fitted dose curve; in most records, active means well fitted curve in the direction sought with a large enough effect; inconclusive means small, poorly fitted or top-dose-only effect, or another doubt; inactive means no such curve, though single readings can be large; an effect the other way counts as inactive or inconclusive. On the % scale 0 is the no-effect control and ±100 the full control effect.
SMILES,HCMV inh,Pf growth 96h,Pf growth 48h,Sm TGR block,Giardia FBPA inh
COc1cc(Br)cc(/C=C/c2ccc3cccc(O)c3n2)c1O,-26,10%,-12%[0.00184 µM],-30%,9%
NC(=S)NN=C1c2ccccc2-c2ccccc21,-87*,28%,?,3%,?
CCOc1cc(NC(=O)c2ccco2)c(OCC)cc1NC(=O)c1cc(OC)c(OC)c(OC)c1,5,-27%,?,4%,-6%
OCC1OC(C(N=Nc2ccccc2)=NNc2ccccc2)C(O)C1O (stereo unspecified),33,·,·,·,·
CCOc1ccccc1-n1c(CN2CCN(C(=O)c3ccco3)CC2)nc2ccccc2c1=O,-105*,?,?,25µM*,-13%
CCCN(CC(=O)Nc1cc(C)on1)CC(=O)Nc1ccc(F)c(F)c1F,0,·,·,·,·
CC(C)=NO[C@@H](C)CN1CCCCc2nc(C)c(C)cc21,·,·,·,·,-1%[12.9 µM]
NC(=O)c1ccccc1NC(=O)/C=C/C(=O)O,4,-38%,·,3%,4%
Cc1noc(C)c1COc1ccccc1C(=O)N(C)CC(=O)Nc1ccc(F)c(F)c1F,3,?,?,-3%,·
CCC1=NN(C(=O)c2cccc([N+](=O)[O-])c2)C(O)(c2ccc(C)cc2)C1 (stereo unspecified),-6,-24%,4.1µM*,6%,?
CN(C)Cc1csc(NC(=O)Nc2ccccc2C(C)(C)C)n1,-76*,·,·,·,·
CN(CCc1ccccn1)C(=O)CC1C(=O)NCCN1Cc1ccc(-c2ccccc2)cc1 (stereo unspecified),27,12µM*,?,0%,-26%
CCOC(=O)c1ccc(N2C(=O)c3n[nH]c(-c4ccco4)c3C2c2ccc(O)c(OCC)c2)cc1 (stereo unspecified),-105*,·,·,0%,·
N#Cc1nc(-c2ccc(OCc3ccc(Cl)cc3)cc2)oc1N1CCOCC1,51,10µM*,23%,0%,3%
Cc1ccc2onc(CNC(=O)NCc3ccc(Cl)cc3)c2c1,-20,·,·,8%,·
O=C(Nc1ccc([N+](=O)[O-])cc1)C1COc2ccccc2O1 (stereo unspecified),4,27%,?,-4%,10%
CC(=O)Nc1nc2c(ncn2COCCOC(C)=O)c(=O)[nH]1,·,13µM*,4%,0%,4%
COC(=O)[C@@]1(Cc2ccc(OC)cc2)[C@H]2c3cc(C(=O)N(C)C)n(CCN4CNCC4=O)c3C[C@H]2CN1C(=O)c1ccccc1,·,·,·,·,3%
O=C(CCNc1ccccc1)c1ccc2c(c1)OCO2,126,-18%,74%,2.2µM*,6%
COc1cc(OC)cc(C(=O)NCCCNC(=O)c2ccccn2)c1,-27,12µM*,0%,6%,13%
Cc1ccc2[nH]c(CSc3nnc(COc4ccccc4C)n3C)cc(=O)c2c1,-39,·,·,0%,·
Cn1cnc(S(=O)(=O)N2CCCCN3[C@H](CO)[C@H](c4ccc(C#CC5CC5)cc4)[C@@H]3C2)c1,-6,·,·,·,·
CC(C)c1ccc(N2C(=O)NC(=O)/C(=C/c3cnc(-c4ccccc4)nc3)C2=O)cc1,24,-4%,29%,3.5µM*,-8%
COc1ccc(C2C(C(=O)c3ccco3)=C(O)C(=O)N2CCc2ccccc2)cc1OC (stereo unspecified),17,159%,?,4%,11%
CC(=O)Cc1c(C(=O)O)c(C)nn1-c1ccccc1,-35,2%,-4%,-12%,?
Cc1ccc(S(=O)(=O)N2CCCCC2)cc1NCC(=O)Nc1ccc(Br)cc1F,-86*,·,·,·,·
CCOC(=O)/C=C/COc1ccccc1[N+](=O)[O-],-63*,21%,100%,2%,1%
CN(C)CCCN1c2ccccc2Sc2ccc3ccccc3c21,17,·,·,·,·
